# Test results reported in the supplement of paper PMC10849652.
# Targets with a hit are over-represented here; the source holds about 8,800 in all. About 0.5% of all pairs of compound and target were hits. Unmarked numbers belong to inactive results.
# Tests used:
# Assay in all cases: log2 fold change, soluble protein after heating vs DMSO (PISA); higher = thermal stabilisation; K562 lysate, 10 uM; active = over 0.2 and 3.5 SD of the protein, either way, in both replicates (recomputed)
# ibrutinib = compound: C=CC(=O)N1CCC[C@@H](n2nc(-c3ccc(Oc4ccccc4)cc3)c3c(N)ncnc32)C1 [ibrutinib]
# Procedure, shortened: (§1)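 Soluble protein was defined as the supernatant remaining after 21,000xg for 90 min, following pooling of heated aliquots and adjustment to 0.5% NP-40 at 4°C. Before that, crude K562 extract at 1 mg/mL protein in PBS pH 7.4 with 1 mM MgCl2 was treated with 10 μM compound for 30 min and heated for 3 min across 48°C-58°C. Quantification used TMTpro 16plex LC-MS/MS with channel sums equalised, and values are log-two fold changes in thermal stability relative to solvent controls from duplicates.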
# [1] = compound: CC(=O)c1cnc2ccc(-c3cc(Cl)c(O)c(Cl)c3)nc2c1N[C@H]1CC[C@H](CN(C)C)CC1
# Procedure, shortened: as §1
# ralimetinib = compound: CC(C)(C)Cn1c(N)nc2ccc(-c3[nH]c(C(C)(C)C)nc3-c3ccc(F)cc3)nc21 [ralimetinib]
# Procedure, shortened: as §1
# [2] = compound: CC(C)(O)CC(=O)NCCn1ccc2ncnc(Nc3ccc(Oc4cccc(C(F)(F)F)c4)c(Cl)c3)c21
# Procedure, shortened: as §1
# [3] = compound: CC(C)C1=C2N=C(C=C(N2N=C1)NCC3=CC=CC=C3)NCCCCCCN
# Procedure, shortened: as §1
# [4] = compound: CC1=C(C(CC(=O)N1)C2=CC=C(C=C2)C(F)(F)F)C(=O)NC3=C(C=C4C(=C3)C=NN4)F
# Procedure, shortened: as §1
# [5] = compound: CC1=C(C2=C(C=C1)C(=O)C3=CC=CC=C3N2CCCN)C
# Procedure, shortened: as §1
# [6] = compound: CC1=C(C=C(C=C1)NC(=O)C2=CC(=CC=C2)C(C)(C)C#N)NC3=CC4=C(C=C3)N=CN(C4=O)C
# Procedure, shortened: as §1
# [7] = compound: CC1=C(C=C(C=C1)NC(=O)C2=CC(=CC=C2)N(C)C)NC(=O)C3=CC=C(C=C3)O
# Procedure, shortened: as §1
# [8] = compound: CC1=CC=C(C=C1)SC2=C3C=C(SC3=CN=C2)C(=O)N
# Procedure, shortened: as §1
# vemurafenib = compound: CCCS(=O)(=O)Nc1ccc(F)c(C(=O)c2c[nH]c3ncc(-c4ccc(Cl)cc4)cc23)c1F [vemurafenib]
# Procedure, shortened: as §1
# [9] = compound: CCCS(=O)(=O)Nc1ccc(F)c(C(=O)c2c[nH]c3ncc(Cl)cc23)c1F
# Procedure, shortened: as §1
# barasertib = compound: CCN(CCCOc1ccc2c(Nc3cc(CC(=O)Nc4cccc(F)c4)[nH]n3)ncnc2c1)CCOP(=O)(O)O [barasertib]
# Procedure, shortened: as §1
# [10] = compound: CC[C@@H]1C(=O)N(C)c2cnc(Nc3ccc(C(=O)NC4CCN(C)CC4)cc3OC)nc2N1C1CCCC1
# Procedure, shortened: as §1
# volasertib = compound: CC[C@@H]1C(=O)N(C)c2cnc(Nc3ccc(C(=O)N[C@H]4CC[C@H](N5CCN(CC6CC6)CC5)CC4)cc3OC)nc2N1C(C)C [volasertib]
# Procedure, shortened: as §1
# [11] = compound: CCn1c(C(=O)N(C2CC2)C2CC2)cc2c3c(ncn3C)c(Nc3cc(C)n(C)n3)nc21
# Procedure, shortened: as §1
# [12] = compound: CCn1cc(-c2ccnc3[nH]c(-c4cccc(CN(C)C)c4)cc23)c(-c2ccc(NC(=O)N(C)C)cc2)n1
# Procedure, shortened: as §1
# [13] = compound: CN1CCC(CNc2ccc3ncc(-c4cccc(OC(F)(F)F)c4)n3n2)CC1
# Procedure, shortened: as §1
# saracatinib = compound: CN1CCN(CCOc2cc(OC3CCOCC3)c3c(Nc4c(Cl)ccc5c4OCO5)ncnc3c2)CC1 [saracatinib]
# Procedure, shortened: as §1
# sotrastaurin = compound: CN1CCN(c2nc(C3=C(c4c[nH]c5ccccc45)C(=O)NC3=O)c3ccccc3n2)CC1 [sotrastaurin]
# Procedure, shortened: as §1
# Sequence of UniProt Q9UI10 (Q9UI10 whole entry, looked up): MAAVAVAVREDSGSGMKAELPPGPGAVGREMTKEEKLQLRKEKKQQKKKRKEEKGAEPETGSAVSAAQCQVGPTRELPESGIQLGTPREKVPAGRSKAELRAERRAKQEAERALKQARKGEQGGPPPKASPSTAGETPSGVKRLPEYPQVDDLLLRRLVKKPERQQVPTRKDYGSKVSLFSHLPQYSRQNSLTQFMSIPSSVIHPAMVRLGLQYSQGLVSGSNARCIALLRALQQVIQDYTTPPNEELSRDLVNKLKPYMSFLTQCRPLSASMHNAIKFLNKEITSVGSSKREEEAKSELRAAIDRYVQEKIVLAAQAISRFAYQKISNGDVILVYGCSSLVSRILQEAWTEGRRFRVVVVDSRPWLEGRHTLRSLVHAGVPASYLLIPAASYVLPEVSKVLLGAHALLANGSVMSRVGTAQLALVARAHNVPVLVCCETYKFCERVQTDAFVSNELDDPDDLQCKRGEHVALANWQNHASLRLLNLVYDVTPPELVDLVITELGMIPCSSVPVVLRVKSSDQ
# Sequence of UniProt Q7L8L6 (Q7L8L6 whole entry, looked up): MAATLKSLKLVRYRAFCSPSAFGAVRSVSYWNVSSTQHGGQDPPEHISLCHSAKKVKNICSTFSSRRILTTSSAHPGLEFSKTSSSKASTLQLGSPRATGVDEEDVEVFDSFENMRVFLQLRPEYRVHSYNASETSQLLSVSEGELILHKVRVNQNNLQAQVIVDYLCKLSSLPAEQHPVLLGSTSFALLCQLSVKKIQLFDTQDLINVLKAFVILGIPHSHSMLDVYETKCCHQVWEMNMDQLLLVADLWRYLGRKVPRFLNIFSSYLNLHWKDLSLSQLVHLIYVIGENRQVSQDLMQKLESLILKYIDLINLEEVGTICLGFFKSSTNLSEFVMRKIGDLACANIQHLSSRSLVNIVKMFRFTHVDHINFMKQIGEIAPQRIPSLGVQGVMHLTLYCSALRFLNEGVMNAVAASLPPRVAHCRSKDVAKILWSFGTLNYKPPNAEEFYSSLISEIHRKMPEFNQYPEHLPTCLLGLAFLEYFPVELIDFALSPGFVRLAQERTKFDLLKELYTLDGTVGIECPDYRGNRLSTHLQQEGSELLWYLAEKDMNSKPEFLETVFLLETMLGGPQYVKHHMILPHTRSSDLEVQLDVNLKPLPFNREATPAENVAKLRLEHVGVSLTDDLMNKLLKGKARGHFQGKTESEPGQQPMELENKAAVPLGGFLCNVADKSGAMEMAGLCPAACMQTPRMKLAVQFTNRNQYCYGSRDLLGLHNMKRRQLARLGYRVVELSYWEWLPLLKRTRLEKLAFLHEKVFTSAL
# Sequence of UniProt Q9HCG7 (Q9HCG7 whole entry, looked up): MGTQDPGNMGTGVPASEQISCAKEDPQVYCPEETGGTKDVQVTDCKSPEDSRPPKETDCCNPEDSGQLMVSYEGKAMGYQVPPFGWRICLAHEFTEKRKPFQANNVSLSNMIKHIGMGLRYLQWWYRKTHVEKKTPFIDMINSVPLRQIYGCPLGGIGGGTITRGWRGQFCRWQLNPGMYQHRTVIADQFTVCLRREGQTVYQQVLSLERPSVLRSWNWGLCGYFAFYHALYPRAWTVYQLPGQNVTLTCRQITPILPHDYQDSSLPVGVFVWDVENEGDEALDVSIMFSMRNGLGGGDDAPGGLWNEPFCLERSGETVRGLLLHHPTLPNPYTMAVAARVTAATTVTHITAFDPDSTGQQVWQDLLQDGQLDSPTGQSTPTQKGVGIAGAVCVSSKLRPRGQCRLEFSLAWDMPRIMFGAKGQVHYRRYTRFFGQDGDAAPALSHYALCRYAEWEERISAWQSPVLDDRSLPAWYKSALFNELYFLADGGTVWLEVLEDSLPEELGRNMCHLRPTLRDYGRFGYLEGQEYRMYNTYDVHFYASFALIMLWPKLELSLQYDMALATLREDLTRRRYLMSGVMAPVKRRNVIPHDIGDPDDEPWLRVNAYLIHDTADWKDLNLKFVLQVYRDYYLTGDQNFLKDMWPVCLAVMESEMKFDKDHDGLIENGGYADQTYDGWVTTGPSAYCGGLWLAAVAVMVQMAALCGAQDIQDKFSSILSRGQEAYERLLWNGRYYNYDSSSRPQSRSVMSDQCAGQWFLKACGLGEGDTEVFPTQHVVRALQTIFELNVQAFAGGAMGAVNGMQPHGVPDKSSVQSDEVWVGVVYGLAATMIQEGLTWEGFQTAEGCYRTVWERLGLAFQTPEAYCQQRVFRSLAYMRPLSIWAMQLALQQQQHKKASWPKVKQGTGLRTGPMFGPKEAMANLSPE
# Sequence of UniProt Q8NFF5 (Q8NFF5 whole entry, looked up): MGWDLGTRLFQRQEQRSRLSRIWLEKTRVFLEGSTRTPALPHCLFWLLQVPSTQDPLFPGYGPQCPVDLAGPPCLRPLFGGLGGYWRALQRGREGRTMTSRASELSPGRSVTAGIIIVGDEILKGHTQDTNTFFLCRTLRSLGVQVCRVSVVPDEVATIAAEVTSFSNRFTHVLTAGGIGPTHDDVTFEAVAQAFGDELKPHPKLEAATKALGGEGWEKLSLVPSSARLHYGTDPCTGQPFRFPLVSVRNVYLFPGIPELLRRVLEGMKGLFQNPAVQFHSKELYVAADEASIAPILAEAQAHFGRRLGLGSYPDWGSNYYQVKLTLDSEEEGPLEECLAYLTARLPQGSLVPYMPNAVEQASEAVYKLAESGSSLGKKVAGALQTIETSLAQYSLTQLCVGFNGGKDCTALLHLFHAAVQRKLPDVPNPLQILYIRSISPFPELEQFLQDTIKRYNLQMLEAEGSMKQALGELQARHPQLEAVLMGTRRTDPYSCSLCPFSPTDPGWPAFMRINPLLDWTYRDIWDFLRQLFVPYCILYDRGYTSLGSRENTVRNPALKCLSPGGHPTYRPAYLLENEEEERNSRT
# Sequence of UniProt Q86UY5 (Q86UY5 whole entry, looked up): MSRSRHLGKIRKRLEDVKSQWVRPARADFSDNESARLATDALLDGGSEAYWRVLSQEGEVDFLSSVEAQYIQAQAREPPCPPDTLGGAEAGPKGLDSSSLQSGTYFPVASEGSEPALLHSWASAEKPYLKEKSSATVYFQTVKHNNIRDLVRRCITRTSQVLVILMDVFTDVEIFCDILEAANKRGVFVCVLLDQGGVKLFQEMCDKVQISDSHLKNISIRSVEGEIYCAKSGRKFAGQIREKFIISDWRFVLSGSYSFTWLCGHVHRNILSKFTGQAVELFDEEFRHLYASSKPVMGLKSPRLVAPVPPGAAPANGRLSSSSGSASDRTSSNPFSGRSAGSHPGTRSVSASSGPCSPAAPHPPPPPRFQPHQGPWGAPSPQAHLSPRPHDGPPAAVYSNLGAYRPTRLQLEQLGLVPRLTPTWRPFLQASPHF
# Sequence of UniProt P0C2W1 (P0C2W1 whole entry, looked up): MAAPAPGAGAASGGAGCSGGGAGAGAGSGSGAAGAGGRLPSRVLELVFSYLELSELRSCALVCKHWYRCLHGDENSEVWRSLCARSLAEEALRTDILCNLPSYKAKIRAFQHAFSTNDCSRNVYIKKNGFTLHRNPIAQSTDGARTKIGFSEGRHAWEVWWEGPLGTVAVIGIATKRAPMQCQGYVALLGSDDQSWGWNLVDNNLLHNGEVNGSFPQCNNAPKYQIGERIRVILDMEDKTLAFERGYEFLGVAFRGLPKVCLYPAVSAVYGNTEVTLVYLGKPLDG
# Sequence of UniProt Q6IPR1 (Q6IPR1 whole entry, looked up): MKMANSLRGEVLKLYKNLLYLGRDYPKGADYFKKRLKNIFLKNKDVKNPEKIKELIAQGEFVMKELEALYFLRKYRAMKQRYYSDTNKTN
# Sequence of UniProt Q8NCA5 (Q8NCA5 whole entry, looked up): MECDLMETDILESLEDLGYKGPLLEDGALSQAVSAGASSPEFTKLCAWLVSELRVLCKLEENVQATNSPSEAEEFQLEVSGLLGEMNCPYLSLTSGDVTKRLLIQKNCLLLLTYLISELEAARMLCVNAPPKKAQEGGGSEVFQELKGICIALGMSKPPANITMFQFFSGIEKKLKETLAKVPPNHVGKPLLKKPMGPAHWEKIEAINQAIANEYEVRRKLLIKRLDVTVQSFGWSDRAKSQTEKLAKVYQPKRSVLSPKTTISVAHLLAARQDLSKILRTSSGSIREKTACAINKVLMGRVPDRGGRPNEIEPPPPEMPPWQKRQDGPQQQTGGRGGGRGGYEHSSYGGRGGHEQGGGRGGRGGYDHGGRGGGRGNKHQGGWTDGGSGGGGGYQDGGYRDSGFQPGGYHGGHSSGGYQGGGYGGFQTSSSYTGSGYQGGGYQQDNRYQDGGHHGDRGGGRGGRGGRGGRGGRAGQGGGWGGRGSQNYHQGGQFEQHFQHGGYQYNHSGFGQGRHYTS
# Sequence of UniProt O75616 (O75616 whole entry, looked up): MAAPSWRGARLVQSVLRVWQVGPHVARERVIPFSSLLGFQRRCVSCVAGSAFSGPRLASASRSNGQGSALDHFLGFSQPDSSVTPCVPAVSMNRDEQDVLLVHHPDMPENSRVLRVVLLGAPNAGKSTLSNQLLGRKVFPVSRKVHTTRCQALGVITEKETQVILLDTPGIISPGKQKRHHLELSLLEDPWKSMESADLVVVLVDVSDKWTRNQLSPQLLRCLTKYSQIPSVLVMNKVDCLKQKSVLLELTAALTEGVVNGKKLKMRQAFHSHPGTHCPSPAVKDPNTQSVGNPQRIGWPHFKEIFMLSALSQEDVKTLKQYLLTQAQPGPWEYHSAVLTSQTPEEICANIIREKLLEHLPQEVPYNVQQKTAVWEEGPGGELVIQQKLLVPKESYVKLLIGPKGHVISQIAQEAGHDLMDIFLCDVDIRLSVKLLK
# Sequence of UniProt O43427 (O43427 whole entry, looked up): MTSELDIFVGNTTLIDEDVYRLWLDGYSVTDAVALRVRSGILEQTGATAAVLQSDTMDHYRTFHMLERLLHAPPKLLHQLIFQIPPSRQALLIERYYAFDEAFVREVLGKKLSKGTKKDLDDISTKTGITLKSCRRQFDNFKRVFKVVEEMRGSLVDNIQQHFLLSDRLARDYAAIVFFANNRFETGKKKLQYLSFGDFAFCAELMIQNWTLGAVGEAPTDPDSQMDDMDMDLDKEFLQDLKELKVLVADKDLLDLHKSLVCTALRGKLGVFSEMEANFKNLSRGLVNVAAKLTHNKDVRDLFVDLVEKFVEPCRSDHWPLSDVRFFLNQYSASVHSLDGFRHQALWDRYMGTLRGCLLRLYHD
Target,log2 fold change (ibrutinib),log2 fold change [1],log2 fold change (ralimetinib),log2 fold change [2],log2 fold change [3],log2 fold change [4],log2 fold change [5],log2 fold change [6],log2 fold change [7],log2 fold change [8],log2 fold change (vemurafenib),log2 fold change [9],log2 fold change (barasertib),log2 fold change [10],log2 fold change (volasertib),log2 fold change [11],log2 fold change [12],log2 fold change [13],log2 fold change (saracatinib),log2 fold change (sotrastaurin)
FAM83A (UniProt Q86UY5),0.125,0.006,0.008,0.053,-0.06,0.018,0.023,0.035,-0.023,0.026,0.038,-0.002,0.035,-0.001,0.003,0.05,0.103,0.06,0.01,-0.049
DSTN (UniProt P60981),-0.011,-0.013,-0.004,0.038,-0.006,-0.001,0.045,-0.005,-0.012,-0.003,-0.006,-0.002,-0.005,-0.015,-0.013,0.015,0.025,0.035,-0.005,-0.011
FBXO45 (UniProt P0C2W1),0.207,0.075,0.173,0.045,0.043,0.015,,0.064,0.018,0.081,-0.064,0.088,0.031,-0.077,-0.04,0.062,-0.002,0.037,,0.028
ERAL1 (UniProt O75616),0.052,-0.042,0.03,0.011,-0.007,0.047,0.03,0.014,0.045,0.018,-0.058,-0.016,-0.032,0.065,-0.046,0.059,-0.065,-0.359 (active),-0.035,0.02
ESRRA (UniProt P11474),-0.408 (active),0.045,0.043,-0.023,0,-0.007,-0.075,0.067,-0.009,0.089,0.058,0.005,0.041,0.03,-0.075,-0.039,0.569 (active),-0.283,-0.055,0.053
GBA2 (UniProt Q9HCG7),-0.071,-0.046,0.082,-0.097,0.042,-0.037,0.077,0.004,0.08,0.021,,0.12,-0.01,0.099,-0.21,0,-0.076,0.025,0.033,0.001
ETFRF1 (UniProt Q6IPR1),0.062,0.028,-0.005,-0.044,-0.006,0.049,-0.018,-0.071,0.136,-0.02,0.084,-0.003,0.012,,-0.03,0,-0.005,-0.03,-0.01,-0.002
FAM98A (UniProt Q8NCA5),-0.033,-0.019,0.046,0.008,0.014,0.04,-0.045,0.008,0.035,0.029,0.063,0.032,-0.016,0.045,-0.029,-0.005,0.088,-0.08,-0.028,0.017
EFCAB14 (UniProt O75071),0.026,0.015,0.055,-0.075,-0.045,0.077,0.02,0.011,0.016,0.012,0.022,0.001,-0.01,0.039,0.008,-0.042,-0.058,0.047,0.023,0.005
FIBP (UniProt O43427),0.015,0.02,0.032,-0.026,0.028,0.057,0.036,0.01,0.024,0.011,-0.011,0.041,0.105,-0.236 (active),-0.013,-0.001,-0.028,-0.021,0.039,0.008
EIF2B4 (UniProt Q9UI10),-0.01,0.05,-0.033,-0.062,0.013,0.009,-0.109,-0.044,0.005,-0.038,-0.064,0.026,0.006,0.04,-0.032,0.048,,,0.042,0.047
FLAD1 (UniProt Q8NFF5),-0.011,0.002,0.016,-0.014,-0.072,-0.004,-0.026,0.002,0.011,0.015,-0.051,0.022,-0.063,0.055,-0.028,0.01,-0.002,-0.035,-0.001,0.075
EXOC2 (UniProt Q96KP1),0.014,0.003,0.049,-0.027,-0.022,0.01,-0.019,0.016,0.032,0.004,0.018,0.109,0.041,-0.028,-0.043,0.031,0.017,-0.094,0.034,0.049
FMNL1 isoform 3 (UniProt O95466),0.043,-0.002,0.038,-0.02,0.023,0.099,0.03,0.073,0.015,0.001,0.022,-0.008,-0.002,0.028,-0.088,-0.035,0.026,-0.032,0.007,-0.006
FAT2 (UniProt Q9NYQ8),0.01,0.057,-0.156,-0.123,-0.314,-0.019,,0.166,0.038,-0.023,0.213,0.19,-0.001,0.016,-0.097,0.089,-0.487,0.248,,0.125
FASTKD5 (UniProt Q7L8L6),-0.134,0.056,0.073,0.007,-0.027,0.032,0.006,0.021,0.008,-0.053,-0.003,0.008,-0.047,0.073,-0.065,0.028,0.082,-0.245,0.043,-0.026
